Laboratory results reported in publication PMC4552634, “A New Set of Chemical Starting Points with Plasmodium falciparum Transmission-Blocking Potential for Antimalarial Drug Discovery” (PLoS ONE, 2015).
Like-named read-outs stand apart in the source and are kept apart here. Out of some 13,000 compounds screened, about 3,200 (25%) showed an effect of 50% or more. The list shows a part of the results.

System: P. falciparum stage V gametocytes
Design: BacTiter-Glo ATP luminescence viability of purified stage V gametocytes in 384-well plates, per cent inhibition versus DMSO
Settings: 48 h, 5 µM, inhibitor

SMILES | % Inhibition [%] | % Inhibition (% Inhibition) [%]
COc1cc(NC(=O)N2CCc3ccc(OCCC4CCCN4C)cc32)cc(C(F)(F)F)c1 (stereo not drawn) [TCMDC-140248] | -14.34 | 
COc1ccc2ncc(Cl)c(CCN3CCC(NCc4ccc5c(n4)NC(=O)CO5)CC3)c2c1 [TCMDC-141808] | -9.673 | 
COc1cc(C(=O)NC2CCN(Cc3ccccc3)CC2)ccc1-c1nc2c(Cl)cc(C(F)(F)F)cc2[nH]1 [TCMDC-140085] | -15.98 | 
CCN(CC)CCNc1ccc(Nc2ccnc3cc4ccccc4cc23)cc1 [TCMDC-123498] | 93.37 | 
Fc1cc(Cl)ccc1Nc1ccnc2cc(-c3ccc(CN4CCSCC4)o3)ccc12 [TCMDC-138392] | 1.462 | 
Cc1ccc(C(=O)Nc2ccc(-c3nc4ccccc4[nH]3)cc2)cc1S(=O)(=O)N1CCOCC1 [TCMDC-124532] | -13.26 | 
CN1CCCN(Cc2cccc(-c3cccc(NC(=O)c4ccc(C#N)cc4)c3)c2)CC1 [TCMDC-132655] | 11.69 | 
O=C(C=Cc1cn(-c2ccccc2)nc1-c1cccs1)N1CCN(c2ccncc2)CC1 [TCMDC-125063] | 51.82 | 
C=CCCCNCC(NCCCNc1cc(=O)c2ccccc2[nH]1)c1cc(Br)cc(Br)c1 (stereo not drawn) [TCMDC-140371] | -52.81 | 
Cc1cccc(CN2CCCN(Cc3cccc(C(=O)Nc4ccc(C(C)(C)C)cc4)c3)CC2)c1 [TCMDC-135984] | -91.41 | 
CN1CCC(NCc2ccc(-c3cccc(S(=O)(=O)NCc4ccccc4)c3)cc2)CC1 [TCMDC-132238] | 104.8 | 
CSc1nccc(-c2ccc(S(=O)(=O)NC3CCC(CN4CCC(c5c[nH]c6ccccc56)CC4)CC3)s2)n1 (stereo not drawn) [TCMDC-131237] |  | 110.6
O=S(=O)(c1ccc(Oc2ccccc2)cc1)N(CCC(O)(C(F)(F)F)C(F)(F)F)Cc1cccc(O)c1 [TCMDC-133480] | 74.25 | 
Cc1ccc2nc(C)cc(N/N=C/c3ccc([N+](=O)[O-])o3)c2c1 [TCMDC-142035] | 56.06 | 
N#Cc1c(Cl)cccc1Oc1ccc(S(=O)(=O)NC2CCC(CN3CCC(c4c[nH]c5ccccc45)CC3)CC2)cc1 (stereo not drawn) [TCMDC-140175] |  | 1.176
Clc1ccc(-c2cc(-c3csc(Nc4ccncc4)n3)on2)cc1 [TCMDC-135160] | -12.1 | 
COc1cc(SC)ccc1C(=O)N1CC(C)CC(C)C1 (stereo not drawn) [TCMDC-123656] | 27.35 | 
O=S(=O)(c1csc2ccccc12)N(CCC(O)(C(F)(F)F)C(F)(F)F)Cc1cccc(O)c1 [TCMDC-133478] | 82.79 | 
CN(C(=O)/C=C/c1ccccc1F)C1CCN(CCCCCNC(=O)/C=C/c2ccc(Cl)c(Cl)c2)CC1 [TCMDC-139992] | 46.22 | 
O=C(NCCN1CCC(NC(=O)c2ccc(-c3ccccn3)s2)CC1)c1cccc(C(F)(F)F)c1 [TCMDC-141952] | 4.93 | 
CC(C)N(Cc1ccc(-c2ccc(C(F)(F)F)cc2)cc1)C(=O)Cn1c(CCc2cccc(F)c2F)cc(=O)c2ccc(CCCN3CCCCC3)cc21 [TCMDC-141581] | 119.6 | 
COc1cc2nc(N3CCC(CNC(=O)/C=C/c4ccccc4F)CC3)nc(N)c2cc1OC.Cl [TCMDC-138163] | 35.62 | 

SMILES | % Inhibition [%] | % Inhibition (% Inhibition) [%]
Cc1cccc(NC(=O)N(Cc2cc3cc(C)cc(C)c3[nH]c2=O)C2CC2)c1 [TCMDC-123651] | 4.214 | 
CNC(=O)/C=C/c1cc(NC(=O)Nc2ccnc3c(Br)cccc23)ccc1OC [TCMDC-140331] | 7.673 | 
CC(C)C(=O)NC(c1cccs1)c1cc(Cl)c2cccnc2c1O (stereo not drawn) [TCMDC-123636] | 43.04 | 
Nc1cc(-c2cccc(Cl)c2)nn1-c1ccnc2cc(Cl)ccc12 [TCMDC-134027] | -29.85 | 
CC(C)C1c2ccc(O)cc2CC2C(=O)N(C3CCCCC3)C(=O)N21 (stereo not drawn) [TCMDC-138120] | 28.46 | 
CCCCCCN1CCN(Cc2cccc(NC(=O)c3ccc(Cl)c(Cl)c3)c2)CC1 [TCMDC-134617] | -46.23 | 
Fc1cccc(COc2ccc(Nc3ncnc4cc(/C=C/[C@@H]5CCCN5)sc34)cc2Cl)c1 [TCMDC-134401] | 10.77 | 
CS(=O)(=O)CCNC(=O)c1ccc(-c2cc3c(Nc4ccc5c(cnn5Cc5ccccc5)c4)ncnc3cn2)o1 [TCMDC-138125] | 1.646 | 
CN1CCN(c2ccc3nc(-c4ccc5nc(-c6ccc(O)cc6)[nH]c5c4)[nH]c3c2)CC1 [TCMDC-125507] | 11.14 | 
CN(C)c1cc(C(=O)N[C@@H](Cc2ccccc2)[C@H](O)CNC2CCCCC2)cc2[nH]ccc12 [TCMDC-136317] | -94.17 | 
CC(C)N1CCN(C(=O)c2ccc(CNCCCN3CCN(c4cccc(Cl)c4Cl)CC3)o2)CC1 [TCMDC-136521] | -13.79 | 
CC(=NN=C(N)N)c1ccc2ccc3ccccc3c2c1 [TCMDC-137667] | 76.83 | 
Fc1ccc(CNc2nc(-c3ccc(F)c(C(F)(F)F)c3)n(-c3cccc(C(F)(F)F)c3)n2)cc1 [TCMDC-133543] | -1.205 | 
CC(C)CC(C)NC(=O)C1Cc2c([nH]c3ccc(F)cc23)C2(CCN(Cc3ccccc3)CC2)N1 (stereo not drawn) [TCMDC-141304] | -71.76 | 
COc1ccc(NC(=O)/C=C/c2ccccc2Cl)cc1OCCN1CCC(NC2CC2)CC1 [TCMDC-140756] | -32.57 | 
C=C[C@H]1CN2CC[C@H]1C[C@H]2[C@H](O)c1ccnc2ccc(OC)cc12 [TCMDC-123484] |  | -1.615
NCc1ccc(Nc2nccc(Nc3ccc(-c4ccccc4)cc3)n2)cc1 [TCMDC-136004] | 25.82 | 
CCn1c(-c2nonc2N)nc2c(-c3cc4ccccc4s3)ncc(C(=O)N3CCC(N)C3)c21 (stereo not drawn) [TCMDC-135281] | 101.1 | 
CC(C)N1CCC(N(Cc2ccc(-c3ccc(Cl)cc3)cc2)C(=O)Cn2c(CCc3cccc(F)c3F)cc(=O)c3ccccc32)CC1 [TCMDC-141363] | 102.7 | 
CC(=O)Nc1ccc(CN2CCc3ccc(NS(=O)(=O)c4ccc(-c5cccc(C(F)(F)F)c5)cc4)cc3CC2)s1 [TCMDC-132328] | 7.357 | 
Oc1cc(Nc2ccnc3cc(-c4ccc(CN5CCCCC5)o4)c(Cl)cc23)c(Cl)cc1F [TCMDC-138470] | 7.124 | 
Cc1cccc2[nH]c(-c3cccc(-c4ccc(NC(=O)Nc5cccc(C#N)c5)cc4)c3)nc12 [TCMDC-133192] | 2.358 | 

SMILES | % Inhibition [%] | % Inhibition (% Inhibition) [%]
COc1ccc(F)cc1-c1csc(N(c2ccc(F)cc2)C2CCNCC2)n1 [TCMDC-136652] | 68.19 | 
COc1ccc(-c2ccc(NC(=O)c3ccc(C#N)cc3)cc2)cc1CN1CCC(O)CC1 [TCMDC-132522] | -51.71 | 
CSc1nccc(-c2ccc(S(=O)(=O)NC3CCC(CN4CCC(c5c[nH]c6ccccc56)CC4)CC3)s2)n1 (stereo not drawn) [TCMDC-131236] |  | 106.4
Cc1cccc2nc(-c3ccc(-c4ccc(CN5CCCC(N)C5)cc4)s3)[nH]c12.O=C(O)C(F)(F)F (stereo not drawn) [TCMDC-133864] | 61.01 | 
CC1(C)N=C(N)N=C(N)N1c1ccc(Oc2ccccc2)cc1 [TCMDC-137712] | 1.861 | 
O=C(COc1ccc(F)cc1)NC1CCN(c2ccnc3cc(Cl)ccc23)C1 (stereo not drawn) [TCMDC-133397] | -4.375 | 
COC(=O)C1=CNC=C(C(=O)OC)C1c1ccc(Cl)c([N+](=O)[O-])c1 [TCMDC-125154] | -60.53 | 
Cc1cc(OCCCN2CCC(NS(=O)(=O)c3ccc(Cl)c(Cl)c3)CC2)c2ccccc2n1 [TCMDC-136278] | -51.1 | 
CCCNC(=O)Nc1ccc(N(C)c2ccnc(NC3CC3)n2)cc1 [TCMDC-138764] | 12.51 | 
Nc1ccc(-c2ccc(NC(=O)Nc3ccccc3)cc2)cn1 [TCMDC-133409] | 8.914 | 
O=C(Nc1ccc(Cl)cc1)Nc1ccc(-c2ccc(-c3nc4ccccc4[nH]3)cc2)cc1 [TCMDC-133181] | -19.19 | 
Fc1ccc2[nH]c(-c3ccc(-c4ccc(CNCC5CCCO5)cc4)cc3)nc2c1.O=C(O)C(F)(F)F (stereo not drawn) [TCMDC-133097] | 36.17 | 
CC(C)C[C@@H](C(=O)N[C@H](C(=O)Nc1nccs1)C(C)(C)C)[C@H](CCC(F)(F)F)N(O)C=O [TCMDC-138178] | 1.039 | 
Fc1ccc(NC(=S)NCCc2ccccc2)cc1 [TCMDC-123847] | -9.114 | 
COc1ccc2nc(N3CCNCC3)nc(NCCCc3ccccc3)c2c1 [TCMDC-138367] | 61.05 | 
COc1cccc(CC(=O)N2CCC(n3c(C)nc4ccc(F)cc43)CC2)c1 [TCMDC-124792] | 80.7 | 
CC(C)C(C(=O)n1cc2c(ccc3nc(N)nc(N)c32)n1)C(C)C [TCMDC-137334] | -12.47 | 
O=C(Nc1ccc(Cl)c(Cl)c1)Nc1ccc2nccc(N3CCNCC3)c2c1 [TCMDC-139452] | -0.1389 | 
COc1ccc2ncc(F)c(CCN3CC[C@@H](CNCc4cc(C)c5c(c4)OCCO5)C3)c2n1 [TCMDC-136077] | 34.91 | 
COc1cccc(CN2CCCN(Cc3cccc(NC(=O)c4ccc(-c5ccccc5)cc4)c3)CC2)c1 [TCMDC-141847] | -61.09 | 
CCCNCc1ccc(-c2ccc(CNC3Cc4ccccc4C3)cc2)nc1 [TCMDC-141616] | 6.713 | 
CCn1cnc2c(N3CCCCS3(=O)=O)cc(C(=O)N[C@@H](Cc3ccccc3)[C@H](O)CNC3CCOCC3)cc21 [TCMDC-135662] | 16.67 | 
